{"source": "the supplement of paper PMC6555819"}
{"test_system": "VDR:RXRa (NR concentration 270 nM, RXRa partner concentration 90 nM)", "test": "PBM binding z-score (relative to random genomic background probes); higher = stronger binding; sequences stand for … in GC…GCGATTGACAGCGTAGAATGAAGG", "summary_of_the_method": "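Random background probes are the reference for binding z-scores. These scores derive from regression-normalized fluorescence on custom Agilent 4×180K protein-binding microarrays incubated 1 h with ligand-free nuclear receptor dimers. Binding was detected with antibodies against each partner (one per run).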"}
{"sequence": "CATACAGGGTCAGCTAGGCCAGAGTGGGGACGGC", "PBM binding z-score": 4.01}
{"sequence": "CGTCCAAGGTCAAATGTCAGTGAAGAGATGACGG", "PBM binding z-score": 4.67}
{"sequence": "CCTTACGGGTCAAGGTTAGAGCACGGGTGGTACG", "PBM binding z-score": 3.08}
{"sequence": "AGAATGAGGTTATTCAGATCAGGGAATTGCGGTC", "PBM binding z-score": 2.7}
{"sequence": "AGAACGAGGGCAATGAGATGATAGCACGGGTGGC", "PBM binding z-score": 0.474}
{"sequence": "CATAGAGGGTCAGCTAGGCCAGAGTAGGGACGGC", "PBM binding z-score": 2.69}
{"sequence": "CCTATTAGTTGACCATAAAGGCAACCGAAGCTCG", "PBM binding z-score": 0.841}
{"sequence": "TGAATGAGGTTAAAGATCAGGCAACGTGGCGTCG", "PBM binding z-score": 1.88}
{"sequence": "GCTAGCAGGTCATTTGGGTCACTCAATGACGGGC", "PBM binding z-score": 5.92}
{"sequence": "ATCTCTAGGTAAAGATAGGTCAGTGAATGCAAAT", "PBM binding z-score": 1.13}
{"sequence": "CCAGACAGGTGCAAGGTAACTCAGTCTGGTACGC", "PBM binding z-score": -0.136}
{"sequence": "AGTCAAAGTTCAGGACCAGGTAACGTAAAGCACG", "PBM binding z-score": 2.41}
{"sequence": "CATCCAGGGTCAGCTAGGCCAGAGTAGGGACGGC", "PBM binding z-score": 3.97}
{"sequence": "TGAATGTGGTTAAAGATCAGGGAACGTGGCGTCG", "PBM binding z-score": -0.219}
{"sequence": "TCTAGTTGGTCACGGAGGCCACACACGACGGGTA", "PBM binding z-score": 2.19}
{"sequence": "TTACCATGGTGAAAGGTCGTTGATGCACGCCTTG", "PBM binding z-score": 2.11}
{"sequence": "TCTAATTGGTCAAAGGTCACACACTCGAAATGCG", "PBM binding z-score": 5.62}
{"sequence": "GCGACTGGGGCATAGCAGGTTACCATAAGGTTGG", "PBM binding z-score": -0.336}
{"sequence": "CCTAGCAGGCCAATCTTGGTCACTCAAGGCTTGA", "PBM binding z-score": -0.601}
{"sequence": "TCATATACGTAAACAGGTGAAAGTCCGTAAGTTA", "PBM binding z-score": 1.38}
{"sequence": "CCTACTGGCCCATTCAGAGGTCATTGATCATATG", "PBM binding z-score": 3.58}
{"sequence": "ATCTCTAGGTAACAAGTTCAGTTAAAGAGAGGAC", "PBM binding z-score": 2.23}
{"sequence": "GCTAGCAGGCCCTTTGGGTCACTCAATGACGGGC", "PBM binding z-score": -0.206}
{"sequence": "ACTAGCAGGCCAAGTTTGGGTCACTCAAACAAAG", "PBM binding z-score": 0.525}
{"sequence": "ACAGACAGGTGATGAAGGAAACTCAGGCTATCAT", "PBM binding z-score": -0.266}
{"sequence": "ATCTCTAGGTACCAAGTTCAGTGAAAGAGAGGAC", "PBM binding z-score": 1.64}
{"sequence": "GCGACTGGGGCATCAGCAGGTCACCATAACTTAA", "PBM binding z-score": 1.75}
{"sequence": "TCTATTAGTTGATTAGGGCTACCGAAACAGCGGA", "PBM binding z-score": 0.473}
{"sequence": "ACTAGTTGGTCAGCAGAGGTCACACACAATTCGG", "PBM binding z-score": 4.87}
{"sequence": "ATTGAAAGGTCGAAGGTGAGTATACCCACCCGAA", "PBM binding z-score": 3.13}
{"sequence": "TCTAGCAGGCCAGAGGGTCACGCAAGAGGTACGG", "PBM binding z-score": 2.52}
{"sequence": "TCTAGTTGGTCAAAGGTCGCACACTCGAAATGCG", "PBM binding z-score": 3.18}
{"sequence": "GCTGCTAGGTCAACTGATGGTCAGCTCAAGCTCG", "PBM binding z-score": 1.59}
{"sequence": "CGCCAAAGTTCAACTAAGGTAACGTAAAGCACGC", "PBM binding z-score": 4.9}
{"sequence": "TCAGACAGGTGAAGTTAACTCAGGTACGCAGTCG", "PBM binding z-score": 0.573}
{"sequence": "ATATGTAGGTTAAGGGTCATACAGGTTGGTTCGC", "PBM binding z-score": 5.42}
